# Assay results from PubChem BioAssay (NCATS).
# Records with an inconclusive call do not appear. Entries that show only a call come without a potency. Active and inactive are the calls of the source. Calls come from the whole dose curve; as a rule, active = well fitted inhibition curve with a large enough effect; inconclusive = small, poorly fitted or top-dose-only effect, or effect the other way; inactive = flat fitted curve, though single readings scatter.
# Molecular target: ATPase family AAA domain-containing protein 5 (Homo sapiens) (UniProt Q96QE3)
# Sequence (Q96QE3 whole entry, looked up, the tested form may be a part): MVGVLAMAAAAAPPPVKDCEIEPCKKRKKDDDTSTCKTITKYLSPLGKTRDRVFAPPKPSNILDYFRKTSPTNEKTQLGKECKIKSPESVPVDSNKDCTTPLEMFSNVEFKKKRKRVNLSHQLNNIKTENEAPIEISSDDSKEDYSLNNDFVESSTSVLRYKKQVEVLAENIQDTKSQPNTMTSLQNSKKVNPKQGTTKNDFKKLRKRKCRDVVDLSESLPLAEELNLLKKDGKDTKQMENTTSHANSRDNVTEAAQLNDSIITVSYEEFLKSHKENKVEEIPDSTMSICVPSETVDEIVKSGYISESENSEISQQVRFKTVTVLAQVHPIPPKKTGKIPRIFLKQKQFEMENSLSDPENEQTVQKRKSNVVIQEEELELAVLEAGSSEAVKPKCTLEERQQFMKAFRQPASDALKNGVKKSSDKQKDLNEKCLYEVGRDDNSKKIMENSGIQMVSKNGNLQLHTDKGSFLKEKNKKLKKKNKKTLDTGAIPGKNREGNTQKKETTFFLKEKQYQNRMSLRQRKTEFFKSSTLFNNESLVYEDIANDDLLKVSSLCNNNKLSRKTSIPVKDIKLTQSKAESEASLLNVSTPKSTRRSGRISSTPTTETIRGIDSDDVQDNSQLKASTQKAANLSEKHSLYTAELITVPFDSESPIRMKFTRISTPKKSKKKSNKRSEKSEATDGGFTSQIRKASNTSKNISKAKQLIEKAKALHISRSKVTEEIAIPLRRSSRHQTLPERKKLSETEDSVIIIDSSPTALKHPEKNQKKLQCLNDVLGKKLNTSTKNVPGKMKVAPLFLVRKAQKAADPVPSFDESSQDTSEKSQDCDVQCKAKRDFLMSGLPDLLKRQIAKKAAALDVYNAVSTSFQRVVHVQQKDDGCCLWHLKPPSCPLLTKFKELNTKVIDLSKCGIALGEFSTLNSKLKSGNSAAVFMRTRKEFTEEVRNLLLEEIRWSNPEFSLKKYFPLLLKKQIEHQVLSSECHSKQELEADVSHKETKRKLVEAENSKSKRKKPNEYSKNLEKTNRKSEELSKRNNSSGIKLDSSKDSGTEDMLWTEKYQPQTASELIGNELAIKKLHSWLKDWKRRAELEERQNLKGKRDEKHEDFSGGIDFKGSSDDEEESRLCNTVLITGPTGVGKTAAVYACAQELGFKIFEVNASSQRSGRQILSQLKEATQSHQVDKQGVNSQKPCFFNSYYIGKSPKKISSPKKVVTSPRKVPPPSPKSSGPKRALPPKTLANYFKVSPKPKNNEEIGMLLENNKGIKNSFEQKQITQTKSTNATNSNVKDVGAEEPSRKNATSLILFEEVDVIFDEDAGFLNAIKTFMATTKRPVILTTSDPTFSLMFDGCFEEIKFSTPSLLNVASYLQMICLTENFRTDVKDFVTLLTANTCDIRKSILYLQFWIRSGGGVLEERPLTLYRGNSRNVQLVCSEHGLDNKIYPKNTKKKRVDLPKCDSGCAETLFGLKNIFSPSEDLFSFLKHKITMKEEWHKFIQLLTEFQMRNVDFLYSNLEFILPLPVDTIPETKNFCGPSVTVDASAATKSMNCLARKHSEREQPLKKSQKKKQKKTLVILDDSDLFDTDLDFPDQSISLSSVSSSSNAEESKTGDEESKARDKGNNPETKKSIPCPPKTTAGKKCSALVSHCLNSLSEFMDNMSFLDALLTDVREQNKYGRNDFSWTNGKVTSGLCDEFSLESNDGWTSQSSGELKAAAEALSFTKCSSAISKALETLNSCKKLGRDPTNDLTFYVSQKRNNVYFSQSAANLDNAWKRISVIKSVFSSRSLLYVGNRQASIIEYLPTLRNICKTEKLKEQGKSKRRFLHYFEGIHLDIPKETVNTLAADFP
# Test: Validation screen for small molecules that inhibit ELG1-dependent DNA repair in human embryonic kidney (HEK293T) cells expressing luciferase-tagged ELG1 (AID 493107); note: nearly all actives have a fitted effect of over 70% in size
# Conditions: HEK293T ELG1-luciferase level, luminescence, 5-fluorouridine co-treatment, 16 h; series mostly up to 46.1 µM
# Excerpt: NIH Molecular Libraries Probe Production Network [MLPCN]
# NIH Chemical Genomics Center [NCGC]
# Assay Provider: Kyungjae Myung, NHGRI, NIH
# Keywords: MLPCN, qHTS, NCGC, genotoxicity, cancer
# Cancer cells divide rapidly compared to normal cells in the body. During cell division, cancer cells need to duplicate their genome by DNA replication. The failure of genome duplication leads to cancer cells' death. Therefore, inhibitors of DNA replication could specifically kill cancer cells. Based on this concept, many chemotherapeutic agents were developed and have been used to treat cancer patients. However, there are a limited number of agents available in the clinical setting, and some of those that do exist have low efficacy and severe side effects. Therefore, if we can find the compounds that effectively block DNA replication either by directly damaging DNA or by inhibiting other cellular mechanisms, the options for cancer treatment will be broadened. With this in mind, we developed a quantitative high-throughput ELG1-luciferase reporter gene assay. Small molecules that specifically block ELG1 function in response to DNA damage can be identified by monitoring the suppression of luciferase activity. Since ELG1 defines a pathway for repairing DNA damage, agents blocking ELG1 function can be used to sensitize cancer cells to chemotherapeutic agents whose mechanism of action involves the induction of DNA damage.
# For genotoxicity screening, 2,000 cells in 4 uL/well were dispensed into white, solid-bottom 1536-well plates using a solenoid-based dispenser. Following transfer of 1 uL 5-Fluorouridine and 23 nL compound or DMSO vehicle by a pin tool, the plates were incubated 16 hr at 37 °C and 5% CO2. 5 ul ONE-Glo (Promega) was then added to each plate and following a 30 min incubation at room temperature, luciferase activity was quantified on a ViewLux CCD-based plate reader.
# Potency is the fitted concentration of half-maximal effect.
row,SMILES,Potency
1,CN1CCC(c2c[nH]c3ccc(O)cc23)CC1,inactive
2,O=C1CC[C@@]2(O)C3Cc4ccc(O)c5c4C2(CCN3CC2CC2)[C@H]1O5 (stereo not given in full),inactive
3,C[N+](C)(C)CCOC(=O)CBr,inactive
4,CCS(=O)(=O)Nc1cccc(C(=C2CCCCC2)c2cnc[nH]2)c1,inactive
5,CCCN1CCC[C@@H](c2cccc(O)c2)C1,inactive
6,CCN1C[C@@]2(COC)C3[C@@H](OC)C4[C@@H]1C3([C@@H]1C[C@]3(O)[C@H](OC(=O)c5ccccc5)[C@@H]1[C@]4(OC(C)=O)[C@@H](O)[C@@H]3OC)[C@H](OC)C[C@H]2O,inactive
7,COc1ccc(CNC(=O)/C=C/c2ccc3[nH]cc(CCN(C)C)c3c2)cc1,inactive
8,CC(C)(C)c1cc(C=C(C#N)C#N)cc(C(C)(C)C)c1O,2.31 µM (active)
9,O=[N+]([O-])c1cc(O)c(O)c([N+](=O)[O-])c1,inactive
10,c1ccc2cc(CC3=NCCN3)ccc2c1,inactive
11,CCN(CCCl)Cc1ccccc1Br,inactive
12,NC(CCCCCP(=O)(O)O)C(=O)O (stereo not given),inactive
13,Cc1[nH]c2ccc(O)cc2c1CCN,inactive
14,CC12NC(Cc3ccccc31)c1ccccc12 (stereo not given),inactive
15,NC(=O)c1ccc(OCC(O)CN2CC=C(c3ccc(F)cc3)CC2)cc1 (stereo not given),inactive
16,COc1ccc(OC)c(C(O)C(C)N)c1 (stereo not given),inactive
17,NNC(N)=O,inactive
18,NNC(=O)c1ccc(O)cc1,inactive
19,CC(N)Cc1c[nH]c2ccc(O)cc12 (stereo not given),inactive
20,CP(=O)(O)C1=CCNCC1,inactive

row,SMILES,Potency
1,CCNC(=O)[C@H]1O[C@@H](n2cnc3c(N)ncnc32)[C@H](O)[C@@H]1O,inactive
2,O=[N+]([O-])/C=C/c1ccc2c(c1)OCO2,20.6 µM (active)
3,Cc1cc([C@@H]2CCCN2C)on1,inactive
4,N=C(N)c1ccc(CS(=O)(=O)F)cc1,inactive
5,C=CCN1CC[C@]23c4c5ccc(O)c4O[C@H]2/C(=N/NC(=O)c2ccccc2)CC[C@@]3(O)[C@H]1C5,inactive
6,NCC(O)c1cc(O)c(O)cc1F (stereo not given),inactive
7,CCCN(CCC)[C@H]1CCc2c(F)ccc(O)c2C1,inactive
8,CN(C(=O)Cc1ccc(Cl)c(Cl)c1)C(CN1CCCC1)c1cccc(OCC(=O)O)c1 (stereo not given),inactive
9,C[N+]1(C)CCOC(O)(c2ccc(-c3ccc(C4(O)C[N+](C)(C)CCO4)cc3)cc2)C1 (stereo not given),inactive
10,CN1CCc2cc(O)cc3c2[C@H]1Cc1ccc(O)c(O)c1-3,20.6 µM (active)
11,O=C1C=CC(=O)C=C1,inactive
12,C[N+](C)(C)CC#CCOC(=O)Nc1cccc(Cl)c1,inactive
13,CCn1cnc2c(Nc3cccc(Cl)c3)nc(N[C@@H]3CCCC[C@@H]3N)nc21,4.61 µM (active)
14,CO[C@H]1CC=C2CCN3CCC4=C(CC(=O)OC4)[C@]23C1,inactive
15,CC(=O)NBr,inactive
16,CCCN(CCC)CCc1c[nH]c2ccc(C(N)=O)cc12,inactive
17,NC(Cc1ccc(N(CCCl)CCCl)cc1)C(=O)O (stereo not given),inactive
18,COc1ccc2[nH]c3c(c2c1)CCNC3,inactive
19,NCCCP(=O)(O)O,inactive
20,CNc1ccc2oc(C[C@H]3O[C@@]4(CC[C@H]3C)O[C@H]([C@H](C)C(=O)c3ccc[nH]3)[C@H](C)C[C@H]4C)nc2c1C(=O)O,13 µM (active)
